Screens (PubChem)
IMPase inh: membrane-permeable compound that blocks inositol monophosphatase. P97697. CHO-M1 cells, IP1 accumulation, HTRF TR-FRET ratio. inhibition (IP1 accumulation), % at 46.1 µM. 120,000 tested, under 10 active; active means well fitted curve in the direction sought with a large enough effect in the signal ratio, not every such curve was filed as active; inconclusive means small, poorly fitted or top-dose-only effect, or a change in a side signal; inactive means no such curve, though single readings can be large or run the other way; the % refers to the signal ratio;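 further: cells stimulated with carbachol in lithium chloride buffer; plate controls were DMSO basal wells for no effect and reference inhibitor wells for full effect; higher means more IMPase inhibition seen as more IP1 and lower FRET ratio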
Target sequence (P97697 whole entry, looked up): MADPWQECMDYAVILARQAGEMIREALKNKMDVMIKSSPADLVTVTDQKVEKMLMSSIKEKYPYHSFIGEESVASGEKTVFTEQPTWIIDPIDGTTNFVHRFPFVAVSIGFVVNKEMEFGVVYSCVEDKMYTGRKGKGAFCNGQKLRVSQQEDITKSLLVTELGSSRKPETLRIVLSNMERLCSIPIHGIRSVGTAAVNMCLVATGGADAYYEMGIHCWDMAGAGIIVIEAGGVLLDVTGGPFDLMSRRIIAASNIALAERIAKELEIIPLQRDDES
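Elevated IP1 in lysates lowers TR-FRET signal (665/620 ratio and 620 channel reported). Cells were CHO-M1, given carbachol (50 uM as added) plus 50mM LiCl, pH 7.4, 30 min, 37C; compounds titrated up to 46 uM; AC50 by Hill equation.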
12-hLO inh: 12-hLO (ALOX12) enzyme inhibition. purified 12-hLO, xylenol orange hydroperoxide absorbance. P18054. hit rate 0.12% among 150,000. Potency, µM (titrated, usually from 57.1 µM), without a hit: at the top dose activity change, negative = inhibition, hits mostly inhibitors; active means well fitted curve in the direction sought with a large enough effect; inconclusive means small, poorly fitted or top-dose-only effect, or another doubt; inactive means no such curve, though single readings can be large; an effect the other way counts as inactive or inconclusive; further: potency means the concentration at half of the fitted maximal effect; nearly all actives have a fitted effect of over 55% in size
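Xylenol orange chromogenic assay: hydroperoxide from 12hLO oxidises Fe(II), giving red-shifted Fe(III)-XO absorbance. Conditions: 150 nM enzyme, 40 uM arachidonic acid, 25 mM Hepes pH 7.0, 0.01% Triton X-100, 30 min, room temperature.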
HPGD inh: blocks human HPGD enzyme activity; purified HPGD, NADH fluorescence kinetic, PGE2 substrate; Potency, µM, inactives show top-dose activity change, negative = inhibition, actives largely listed as inhibitors; hit rate 4.3% among 150,000; AID 894; further: potency means the concentration at half of the fitted maximal effect
Target sequence (P15428 whole entry, looked up): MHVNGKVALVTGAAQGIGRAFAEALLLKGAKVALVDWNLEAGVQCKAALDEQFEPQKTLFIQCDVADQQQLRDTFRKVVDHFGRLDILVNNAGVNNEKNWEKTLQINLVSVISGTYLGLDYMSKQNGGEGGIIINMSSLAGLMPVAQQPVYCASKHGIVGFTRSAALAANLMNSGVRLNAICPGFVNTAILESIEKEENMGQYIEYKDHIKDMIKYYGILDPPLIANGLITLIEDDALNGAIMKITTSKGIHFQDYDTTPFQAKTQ
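20 nM HPGD preincubated 15 min at room temperature with compound in 50 mM Tris-HCl pH 8, 0.01% Tween 20. Started with 1 mM NAD+ and 30 uM prostaglandin E2; NADH fluorescence (360/450 nm) read 5 times over 30-s intervals, last minus first.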
PNC assembly inh: blocks assembly of the perinucleolar compartment; PC3M PTB-GFP, PNC prevalence imaging, 16 h; hits give low values; activity change (PNC), negative = inhibition, % at 10 µM; hit rate 3.1% among 140,000;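 active means readout at or below -70, meaning at least 70% loss of cells showing the perinucleolar compartment, a nuclear body marking cancer cells; inconclusive means readout between -30 and a set limit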;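 further: plate controls were DMSO wells for no effect and camptothecin positive control wells for full effect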
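PC3M cells stably expressing PTB-GFP, 750–1000 cells/well, treated 16 h at 37 °C with compound (23 nl of library stock), in duplicate. After paraformaldehyde fixation and Hoechst stain, imaged at 20x; PNC prevalence scored by image analysis.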
IMPase Li cell: IMPase inhibition in cells with lithium potentiation | AID 1457 | CHO-M1 cells, IP1 TR-FRET (IP-One), carbachol + lithium | hit rate 0.35% among 210,000 | Potency, µM (top dose mostly 59.4 µM), inactives show at the top dose activity, negative = IMPase inhibition, hits mostly inhibitors; active means well fitted curve in the direction sought with a large enough effect; inconclusive means small, poorly fitted or top-dose-only effect, or another doubt; inactive means no such curve, though single readings can be large; an effect the other way counts as inactive or inconclusive;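 further: IP1 builds up when IMPase is blocked and the TR-FRET signal falls; potency means the concentration at half of the fitted maximal effect; plate controls were basal vehicle for no effect and high inhibitor control for full effect; nearly all actives have a fitted effect of over 50% in size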
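Lithium-sensitised IP1 accumulation assay; M1-expressing CHO cells treated 30 min at 37C with compound. Competitive antibody detection by time-resolved FRET followed a 10 min room-temperature lysis step.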
ALDH1A1 block: ALDH1A1 (human) enzyme inhibition. P00352. Purified ALDH1A1, NADH fluorescence, propionaldehyde substrate. Potency, µM (series often up to 75.3 µM), inactives show at the top dose activity, negative = inhibition, most hits filed as inhibitors. hit rate 7.3% among 220,000. AID 1030;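 further: potency means the concentration at half of the fitted maximal effect; plate controls were no enzyme wells and a reference inhibitor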
* = called active by the depositor; ? = inconclusive; nt = no result given; [ ] = remark or other dose. Most compounds without a hit are left out; they make up all but 11% or so of the library. Unless noted, the call rests on the fitted dose curve; in most records, active means well fitted inhibition curve with a large enough effect (not every such curve was filed as active); inconclusive means small, poorly fitted or top-dose-only effect, or another doubt; inactive means no such curve, though single readings can be large or run the other way. Unless noted, on the % scale 0 is the no-effect control and ±100 the full control effect.

SMILES	IMPase inh	12-hLO inh	HPGD inh	PNC assembly inh	IMPase Li cell	ALDH1A1 block
O=C(NCc1ccco1)c1cccc(NS(=O)(=O)c2cccc(F)c2)c1	nt	-0.7%	-0.2%	?	-6.7%	?
CCn1c(-c2ccccc2O)n[nH]c1=S	-7.1	3.2%	-21.2%	-115.0*	-25.3%[38.3 µM]	?
CS(=O)(=O)c1nc(-c2ccc(Br)cc2)cc(-c2ccccc2)c1C#N	?	4.6%	-1.7%	71.5	-29.7%[38.3 µM]	?
CCOC(=O)c1c(N)sc(C(=O)Nc2ccccc2)c1C	nt	nt	nt	nt	0.9%	10µM*
CCN1C(=O)c2cccc3c(S(=O)(=O)Nc4ccc(OC)cc4OC)ccc1c23	-7.0	-7.8%	-6.9%	-20.6	1.0%[38.3 µM]	11.2µM*
O=C(N/N=C/c1coc2ccccc2c1=O)c1ccccc1	nt	nt	nt	nt	-1.3%	3.98µM*
CCCn1c(N)c(C(c2ccc(C(=O)OC)cc2)N2CCN(c3ccccc3)CC2)c(=O)[nH]c1=O (stereo not drawn)	-3.1	-6.0%	-19.3%	-17.7	11.2%[38.3 µM]	?
COc1ccc2ccccc2c1-c1c(OC)ccc2ccccc12	nt	nt	0.7%	nt	6.3%	8.6%
O=C(O)CCCN1CCCCC1	nt	-0.6%[11.4 µM]	-5.7%	nt	-0.6%	-5.8%[13.5 µM]
CC(C)OC(=O)c1cn(-c2ccccc2)nc1-c1ccco1	0.9	-9.2%	-24.2%	?	22.9%[38.3 µM]	11.2µM*
Cc1ccc(Cl)cc1NC(=S)N(Cc1cccnc1)Cc1ccccc1Cl	nt	nt	nt	nt	15.9%	11.2µM*
N#Cc1c(-c2ccccc2)cc(-c2ccccc2)nc1SCC(=O)Nc1ccc(Cl)cc1	-0.8	nt	nt	nt	nt	nt
Cc1nn(-c2ccccc2)c(C)c1NC(=O)c1cccs1	0.8	1.7%	-9.3%	4.9	8.6%[38.3 µM]	3.1%
CSc1nc(C)cc(Nc2ccc(O)c(CN3CCCCC3)c2)n1	nt	3.0%[11.4 µM]	3.4%	nt	8.0%	-2.0%[13.5 µM]
CC1=NN(c2ccc(C)cc2C)C(=O)C1C(c1ccccc1O)C1C(=O)N(c2ccc(C)cc2C)N=C1C (stereo not drawn)	nt	-5.2%	-25.3%	-2.3	6.3%	-12.4%
CCCNC(=O)COc1nc2ccccc2nc1N1CCOCC1	nt	1.7%	-7.3%	9.1	1.5%	1.7%
O=C1C2CC=C(Cl)CC2C(=O)N1CN(Cc1ccco1)CN1C(=O)C2CC=C(Cl)CC2C1=O (stereo not drawn)	2.4	-15.6%	-9.5%	-96.3*	-15.4%[38.3 µM]	?
COc1ccc(C2C(C(=O)N3CCN(c4ccccc4F)CC3)c3ccccc3C(=O)N2C)cc1 (stereo not drawn)	1.1	-8.1%	-7.4%	-25.2	24.6%[38.3 µM]	0.891µM*
COc1cc2c(C)nc3c(c(C)nn3-c3ccccc3)c2cc1OC	nt	nt	nt	nt	11.2µM*	?
COc1ccccc1NC(=O)CC1Sc2ccc(C(F)(F)F)cc2NC1=O (stereo not drawn)	0.9	nt	nt	nt	nt	nt
Cc1ccc(OCCOCCn2c(-c3ccc(Cl)cc3)nc3ccccc3c2=O)cc1	17.1	nt	nt	nt	nt	nt
CCOC(=O)c1ccc(Oc2cc(C)nc(SC)n2)cc1	9.1	-1.2%	-12.0%	-99.8*	20.4%[38.3 µM]	-15.4%
O=C(c1ccccc1)c1nc2ccccc2n(CCCn2c(=O)c(C(=O)c3ccccc3)nc3ccccc32)c1=O	2.0	-12.5%	-2.0%	?	-22.9%[38.3 µM]	11.2µM*
Cc1nn(Cc2cccc(C(=O)N3CCCC(C)C3)c2)c(C)c1[N+](=O)[O-] (stereo not drawn)	nt	1.7%	14.1µM*	?	12.3%	?
c1ccc2c(c1)nnn2CN1CCOCC1	nt	-3.1%[11.4 µM]	1.1%	nt	-16.8%	7.3%[13.5 µM]
SMILES	IMPase inh	12-hLO inh	HPGD inh	PNC assembly inh	IMPase Li cell	ALDH1A1 block
CC(=O)c1cccc(NC(=O)CN(C)Cc2ccc(OC(F)F)cc2)c1	nt	nt	nt	nt	nt	11.2µM*
CCOC(=O)CSc1nnc(-c2cccnc2)o1	1.8	-2.2%	-13.7%	-12.9	1.0%	13.4%
O=C(CSc1nc2ccccc2c(=O)n1Cc1ccco1)NCc1ccco1	-11.2	2.3%	-21.0%	83.8	7.5%	25.1µM*
O=C(Cn1cnc2sc(-c3ccccc3)cc2c1=O)NCc1ccco1	-6.8	-2.6%	15.8µM*	-90.2*	20.7%[38.3 µM]	?
CCn1c(SCC(=O)c2ccccc2)nc2ccccc2c1=O	nt	nt	nt	nt	19.9%	15.8µM*
Cc1ccc(C(=O)c2cc3c(cc2[N+](=O)[O-])OCCO3)cc1	nt	nt	nt	nt	10.7%	?
CC(O)CSc1nc2c(c(=O)[nH]c(=O)n2C)n1CC(O)COc1ccccc1 (stereo not drawn)	nt	nt	nt	nt	-2.1%	23.8µM*
CC(CO)(CO)N=Cc1cc(I)cc(I)c1O	nt	-21.5%[11.4 µM]	-8.5%	nt	-21.6%	-11.5%[13.5 µM]
CCn1nc([N+](=O)[O-])c(C(C#N)c2nc3cc(C(F)(F)F)ccc3s2)c(Cl)c1=O (stereo not drawn)	-5.9	-23.4%	?	-7.3	34.2%[38.3 µM]	0.398µM*
CCN(CC)CCNC(=O)c1c(C)n(-c2ccccc2)c2cc(Br)c(OC)cc12	5.6	0.7%	-6.3%	10.1	-27.4%[38.3 µM]	0.631µM*
COc1c(O)cc2c(-c3ccccc3)cc(=O)oc2c1OC	nt	-4.5%	-25.3%	nt	-6.0%	?
Cc1ccc(NC(=O)COC(=O)c2ccc([N+](=O)[O-])o2)cc1S(=O)(=O)N1CCCCC1	nt	nt	nt	nt	4.4%	25.1µM*
S=C(Nc1ccccc1)N1CCOCC1	nt	nt	nt	nt	2.4%	3.0%
CCCC(O)(CCN(C)C)c1ccc(OC)cc1 (stereo not drawn)	4.6	-1.8%	4.8%	20.4	40.3%[38.3 µM]	10µM*
COc1ccc2c(c1)S/C(=C\C(=O)c1ccncc1)N2C	11.9	?	28.2µM*	-12.3	?	14.1µM*
CCCOc1ccc(C(O)(CCC)CCN2CCCCC2)cc1 (stereo not drawn)	-0.4	6.3%	-10.0%	12.2	28.8%	25.1µM*
CC(CN(C)C)C(C)(O)Cc1ccc(Cl)cc1 (stereo not drawn)	nt	0.1%[0.00818 µM]	-7.6%	nt	2.3%	?
Cc1ccnc(SCc2cc(=O)c(OC(=O)c3ccc(Cl)c([N+](=O)[O-])c3)co2)n1	nt	7.0%	?	27.5	-9.6%	7.51µM*
O=C(COC(=O)c1ccc([N+](=O)[O-])o1)Nc1cccc(S(=O)(=O)N2CCCCC2)c1	nt	nt	nt	nt	15.3%	11.2µM*
CN1c2ccccc2C(C)(C)C12CC(c1ccc(Cl)c(S(=O)(=O)N3CCCC3)c1)=NO2 (stereo not drawn)	nt	-0.9%	-6.5%	-120.9*	-0.6%	-8.7%
CCOc1cc(C2Nc3cccc4cccc(c34)N2)ccc1O	1.0	-3.8%	-25.9%	16.5	21.2%[38.3 µM]	20µM*
O=C(Cn1c(-c2ccccc2)noc1=O)N1CCC(Cc2ccccc2)CC1	nt	nt	nt	nt	7.8%	1.2%
O=S(=O)(c1cccc(C(F)(F)F)c1)N1CCN(C(=S)NCc2ccco2)CC1	nt	-3.6%	-8.0%	-108.7*	-1.1%	-3.6%
Cc1ccccc1C(=O)Nc1sc2c(c1C(=O)N1CCCCC1)CCC(C(C)(C)C)C2 (stereo not drawn)	-2.0	nt	nt	nt	nt	nt
